The values below come from PubChem BioAssay (NCI).

The structures appear in SMILES notation. Compounds without any hit were thinned out: in the full panel of roughly 83,000, 20% have a hit.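 Assay: single dose, 48 h. Readout: percent growth (0 = no net growth; negative = cell death). Active: <10.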 Activity calls are given as the source filed them.

In the assay the test system is HCT-116 colon. As to the kind of experiment: NCI-60 one-dose screen, 48 h (100 = growth as untreated, 0 = no growth, -100 = all killed). Conditions: 10 µM unless noted. On the procedure:
Growth inhibition of the HCT-116 human tumor cell line is measured as a screen for anti-cancer activity. Cells are grown in 96 well plates and exposed to the test compound for 48 hours. Compounds are tested at a single concentration, which is 10^-5 M for most compounds. The reported endpoint is percent growth (GI% or GIPRCNT), where numbers from 0 - 100% represent growth inhibition, and numbers from -100% - 0 represent cell death. For example, a value of 40 represents 60% growth inhibition. A value of 0 means no net growth occurred over the course of the experiment. A value of -40 indicates 40% of cells at the beginning of the experiment died by the end of the experiment. A value of -100 means all cells are dead at the end of the experiment.
NCI-60 Human Tumor Cell Lines Screen was performed using the standard one-dose NCI protocol, which is described in more detail at https://dtp.cancer.gov/discovery_development/nci-60/default.htm.
Compounds with GIPRCNT values below 10 were considered active. Activity score was based on GIPRCNT using the following formula: […]
Score is 0 for GIPRCNT values of 100 or above, 50 for GIPRCNT values of 0, and 100 for GIPRCNT values of -100.
For the compound `Cc1cc(C)c2c(c1)N(C)c1ncnc(-n3c(C)nc4cc(C)ccc43)c1CC2C` (stereo not given), the growth is 17.4% (inactive).

For `CN(C)CCn1c(=O)c2ccccc2n2nc3ccccc3c12`, the growth was 71.1% (inactive).

`O=C(O)CC(C(=O)O)/C(=C\c1ccccc1)c1ccccc1` (stereo not given): the growth is 119% (inactive).

As to `COc1cc2c(c(OC)c1OC)CCC(c1cccc(C(=O)Nc3ccc(Br)cc3)c1)O2` (stereo not given), the growth is 60.6% (inactive).

For `CC1(C)CC[C@]23CC[C@]4(C)[C@H](CC[C@@H]5[C@@]6(C)C/C(=C/O)C(=O)C(C)(C)[C@@H]6CC[C@]54C)[C@H]2[C@H]1OC3`, the growth is 105% (inactive).

Take `Oc1c(I)cc(I)cc1CN(Cc1ccccn1)Cc1ccccn1`: the growth is 18.1% (inactive).

As for `CN(C)C1CN(C(=O)c2cc(-c3ccc4ncnc(N5CCc6cc(F)c(Cl)cc65)c4c3)cnc2N)C1`, the growth was 10.6% (inactive).

Regarding `O=C(NCCCCO)c1cncnc1Nc1ccc2c(ccn2Cc2cccc(F)c2)c1`, the growth is 91.5% (inactive).

As for `Cc1ccc2c(c1)sc1nc(-c3c[nH]c4ccccc34)c(Nc3ccccc3)n12`, the growth was 104% (inactive).

In the case of `CNC(=O)NCC1OC(n2cnc3c(NC(=O)Nc4ccccc4)ncnc32)C2OC(=O)CC12` (stereo not given), the growth was 98.7% (inactive).

In the case of `O=S(O)c1cc(Cl)cc(Cl)c1OCc1ccccc1`, the growth is 96.2% (inactive).

With `CCCC(O)Cn1ncc(C(=O)OCC)c1NC(=O)NCc1cccc(C(F)(F)F)c1` (stereo not given), the growth was 61.4% (inactive).

On to `Cn1c(=O)c2[nH]c(SC/C(=N/O)c3ccc(Br)cc3)nc2n(C)c1=O`, for which the growth was 28.3% (inactive).

In the case of `C#Cc1cccc(Nc2ncnc3cc(NC(=O)CCl)ccc23)c1`, the growth is -76.3% (active).

Consider `CC(C)(C)CC(C)(C)Nc1c(-c2c(O)c3ccccc3oc2=O)nc2sc3ccccc3n12`, for which the growth is 29.6% (inactive).

In the case of `CCOC(=O)/C=C1\S/C(=N\Nc2cc(=O)[nH]c3ccc(Br)cc23)N(c2ccccc2)C1=O`, the growth is 27.1% (inactive).

As for `COCCn1cc(-c2nc(-c3cc4cccnc4n3C)cs2)c2ccccc21`, the growth is 23.5% (inactive).

Consider `Cc1cc(NCCCNc2ccnc3cc(Cl)ccc23)nc(Nc2ccc(C(=O)N3CCCCC3)cc2)n1`, for which the growth is -38.3% (active).

As for `COc1ccc(-c2nc3c(c(-c4ccc(Cl)cc4)nn3-c3ccccc3)c(-c3ccccc3)c2C#N)cc1`, the growth is 101% (inactive).

Turning to `C=C(C)[C@@H]1CC[C@]2(C)[C@H](C=CC3=C4C[C@@](C)(CO)CC[C@]4(C)CC[C@]32C)[C@@]1(C)CCCN`, the growth was -86.5% (active).

Turning to `Nc1[nH]nc2nc(-c3ccccc3)n3c4ccccc4nc3c12`, the growth is 99.4% (inactive).

`Cc1ccc(NC(=O)c2cc3ccccc3cc2O)c(C)c1`: the growth was 75.8% (inactive).

As for `CS(=O)(=O)Nc1cc(-c2ccc3ncnc(Nc4ccc(OCc5ccccn5)c(Cl)c4)c3c2)cnc1Cl`, the growth was 9.28% (active).

Consider `O=C(NCCN1CCOCC1)OCc1ccc2c(Cl)cc(Cl)c(O)c2n1`, for which the growth was 39.1% (inactive).

In the case of `COc1cc([C@@H](CCO)C[C@H](C)c2ccc3ccccc3c2)cc(OC)c1OC`, the growth is 18.7% (inactive).

Take `CCCN(CCSSCCNc1nc(N(C)O)nc(N(C)O)n1)c1nc(N(C)O)nc(N(C)O)n1`: the growth is 41% (inactive).

Take `C=C(C)[C@@H]1CC[C@]2(C(=O)N3CCN(C)CC3)CC[C@]3(C)[C@H](CC[C@@H]4[C@@](C)(CCC(=O)O)[C@H](C(=C)C)CC[C@]43C)[C@@H]12`: the growth is 68.2% (inactive).

In the case of `CCOC(=O)c1c(C)nc2c(c1N)C(=O)C(=O)N2Cc1ccc(OC)cc1`, the growth was 25.1% (inactive).

As to `N#Cc1ccc(O)c(C2=NCC(c3ccc(-c4ccccc4)cc3)O2)c1` (stereo not given), the growth was 9.12% (active).

With `Nc1ccc(Br)cc1C(F)(F)F`, the growth was 103% (inactive).

Take `CNC(=O)c1cc(Oc2ccc3c(c2)sc2nc(-c4cc(C(F)(F)F)cc(C(F)(F)F)c4)cn23)ccn1`: the growth is 36.3% (inactive).

On to `O=C(/C=C/c1cccc(Oc2ccccc2)c1)c1ccc(Nc2nc(Nc3ccc(F)cc3)nc(Nc3ccc(Cl)cc3)n2)cc1`, for which the growth is 95.1% (inactive).

In the case of `N#Cc1c(-c2ccccc2)nc2c(c(-c3ccc(Cl)cc3)nn2-c2ccccc2)c1-c1ccc([N+](=O)[O-])cc1`, the growth was 88.9% (inactive).

Consider `CNC(=O)c1cc(Oc2ccc3c(c2)sc2nc(-c4ccc(Cl)c(C(F)(F)F)c4)cn23)ccn1`, for which the growth was 41% (inactive).

As to `CC(C)(C)c1ccc(C(=O)N/N=C/c2ccc(O)cc2O)cc1`, the growth is 23.4% (inactive).

In the case of `C#CCOc1cccc(Nc2ncnc3cc(NC(=O)CCl)ccc23)c1`, the growth is -61.1% (active).

Take `CN(C)c1ccc(/C=N\NC(=O)c2ccc3nc(-c4ccc(Cl)cc4)[nH]c3c2)cc1`: the growth was 48.6% (inactive).

For the compound `CC12OC(CC(O)C1O)n1c3ccccc3c3c4c(c5c6ccccc6n2c5c31)C(=O)N(CCN1CCCC1)C4=O` (stereo not given), the growth is 13.4% (inactive).

On to `O=C(c1c[nH]c2ccccc12)c1n[nH]c(=S)n1-c1ccc([N+](=O)[O-])cc1`, for which the growth is 90.3% (inactive).

Take `CNC(=O)Nc1ccc(-c2ccc3ncnc(Nc4cccc(Cl)c4)c3c2)cc1`: the growth was 65.9% (inactive).
